Experimental data reported in the supplement of paper PMC9950053.
Structures can show the parent of a compound that is named as a salt.

These molecules were tested on Danio rerio larvae (5 dpf) (assay: habituation (activity change first vs second 5 min of 1-s interval sound, period 17) minus DMSO control (percentage points); higher = larger habituation measure than DMSO larvae). Conditions: 10 µM; exposure time: 3 h pre-incubation + 3 h imaging.
Experimental: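 Wild-type 5 dpf zebrafish larvae (n=48 per drug, 96-well plates, 28.5 °C) were exposed to Tocris FDA-approved library compounds at 10 µM (0.1% DMSO) for 3 h before and 3 h during imaging. Images were taken every 6 s during visual and acoustic stimuli, and larvae were tracked with Z-LaP Tracker. Each measure is the treated-group mean minus the DMSO control mean (n=844), in percentage points. This mapping covers compounds with 5-character plate codes.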

In order of falling habituation:
1. CNCc1ccc(-c2[nH]c3cc(F)cc4c3c2CCNC4=O)cc1 [Rucaparib camsylate]  5.03
2. COc1ccccc1Oc1c(NS(=O)(=O)c2ccc(C(C)(C)C)cc2)nc(-c2ncccn2)nc1OCCO [Bosentan]  4.58
3. COc1cc(N)c(Cl)cc1C(=O)NC1CCN(CCCOc2ccc(F)cc2)CC1OC (configuration not stated) [Cisapride]  4.4
4. CC(C)(C(=O)O)c1ccc(C(O)CCCN2CCC(C(O)(c3ccccc3)c3ccccc3)CC2)cc1 (configuration not stated) [Fexofenadine hydrochloride]  3.94
5. C#CCN[C@@H]1CCc2ccccc21 [Rasagiline mesylate]  3.64
6. CCc1nc(N)nc(N)c1-c1ccc(Cl)cc1 [Pyrimethamine]  3.38
7. CC[C@H]1OC(=O)[C@H](C)[C@@H](O[C@H]2C[C@@](C)(OC)[C@@H](O)[C@H](C)O2)[C@H](C)[C@@H](O[C@@H]2O[C@H](C)C[C@H](N(C)C)[C@H]2O)[C@](C)(O)C[C@@H](C)CN(C)[C@H](C)[C@@H](O)[C@]1(C)O [Azithromycin]  3.26
8. OC(c1cc(C(F)(F)F)nc2c(C(F)(F)F)cccc12)C1CCCCN1 (configuration not stated) [Mefloquine hydrochloride]  3.04
9. N#C[C@@H]1C[C@@H]2C[C@@H]2N1C(=O)[C@@H](N)C12CC3CC(CC(O)(C3)C1)C2 [Saxagliptin hydrochloride]  2.76
10. NC(=O)OCC(COC(N)=O)c1ccccc1 [Felbamate]  2.5
11. C[C@@H]1C[C@H]2[C@@H]3CCC4=CC(=O)C=C[C@]4(C)[C@@]3(F)[C@@H](O)C[C@]2(C)[C@@]1(O)C(=O)CO [Dexamethasone]  2.24
12. CN(C)C(=N)NC(=N)N [Metformin hydrochloride]  2.17
13. CNS(=O)(=O)Cc1ccc2[nH]cc(CCN(C)C)c2c1 [Sumatriptan succinate]  2.06
14. NS(=O)(=O)c1cc2c(cc1Cl)NC(C1CC3C=CC1C3)NS2(=O)=O (configuration not stated) [Cyclothiazide]  1.92
15. COc1cc([C@@H]2c3cc4c(cc3[C@@H](O[C@@H]3O[C@@H]5CO[C@@H](C)O[C@H]5[C@H](O)[C@H]3O)[C@H]3COC(=O)[C@H]23)OCO4)cc(OC)c1O [Etoposide]  1.7
16. C[C@H]1O[C@H](O[C@H]2[C@H](O)[C@@H](O)[C@@H](O[C@H]3[C@H](O)[C@@H](O)C(O)O[C@@H]3CO)O[C@@H]2CO)[C@H](O)[C@@H](O)[C@@H]1N[C@H]1C=C(CO)[C@@H](O)[C@H](O)[C@H]1O (some centres not stated) [Acarbose]  1.19
17. Cc1cc2c(s1)Nc1ccccc1N=C2N1CCN(C)CC1 [Olanzapine]  0.758
18. CC(=O)Oc1cc2c(s1)CCN(C(C(=O)C1CC1)c1ccccc1F)C2 (configuration not stated) [Prasugrel]  0.528
19. CCCCCCCN(CC)CCCC(O)c1ccc(NS(C)(=O)=O)cc1 (configuration not stated) [Ibutilide hemifumarate]  -0.126
20. CN(C)CCc1c[nH]c2ccc(C[C@H]3COC(=O)N3)cc12 [Zolmitriptan]  -0.595
21. OCc1cc(C(O)CNCCCCCCOCCCCc2ccccc2)ccc1O (configuration not stated) [Salmeterol xinafoate]  -0.659
22. CCCC1O[C@@H]2C[C@H]3[C@@H]4CCC5=CC(=O)C=C[C@]5(C)[C@H]4[C@@H](O)C[C@]3(C)[C@]2(C(=O)CO)O1 (some centres not stated) [Budesonide]  -1.55
23. CC(=O)Nc1ccc(O)cc1 [Acetaminophen]  -1.62
24. OCCN1C[C@H](O)[C@@H](O)[C@H](O)[C@H]1CO [Miglitol]  -1.71
25. N#Cc1ccc2[nH]cc(CCCCN3CCN(c4ccc5oc(C(N)=O)cc5c4)CC3)c2c1 [Vilazodone hydrochloride]  -2.05
26. COc1ccccc1OCC(O)CN1CCN(CC(=O)Nc2c(C)cccc2C)CC1 (configuration not stated) [Ranolazine dihydrochloride]  -2.2
27. Clc1ccc2nsnc2c1NC1=NCCN1 [Tizanidine hydrochloride]  -2.36
28. CC(C)OC(=O)C(C)(C)Oc1ccc(C(=O)c2ccc(Cl)cc2)cc1 [Fenofibrate]  -2.39
29. CCCc1nn(C)c2c(=O)[nH]c(-c3cc(S(=O)(=O)N4CCN(C)CC4)ccc3OCC)nc12 [Sildenafil citrate]  -2.72
30. COCCc1ccc(OCC(O)CNC(C)C)cc1 (configuration not stated) [Metoprolol tartrate]  -3.41
31. COc1cc2nccc(Oc3ccc(NC(=O)C4(C(=O)Nc5ccc(F)cc5)CC4)cc3)c2cc1OC  -4.58
32. O=C(O)C[C@H](O)C[C@H](O)/C=C/c1c(C2CC2)nc2ccccc2c1-c1ccc(F)cc1 [Pitavastatin calcium]  -5.34
33. CC(C)COCC(CN(Cc1ccccc1)c1ccccc1)N1CCCC1 (configuration not stated) [Bepridil hydrochloride]  -5.91
34. O=C1CCc2ccc(OCCCCN3CCN(c4cccc(Cl)c4Cl)CC3)cc2N1 [Aripiprazole]  -7.85
35. CN[C@H]1CC[C@@H](c2ccc(Cl)c(Cl)c2)c2ccccc21 [Sertraline hydrochloride]  -8.76
36. CNC(=O)c1cc(Oc2ccc(NC(=O)Nc3ccc(Cl)c(C(F)(F)F)c3)cc2)ccn1 [Sorafenib]  -9.55
37. O=c1n(CCCN2CCN(c3cccc(Cl)c3)CC2)nc2ccccn12 [Trazodone hydrochloride]  -12.5
